Test results taken from PubChem BioAssay (NCI).
The panel holds about 83,000 compounds, 20% with a hit somewhere; the sample as a whole holds those more often.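 For each line, cells grew in 96-well plates with the test compound present at a single concentration for 48 hours.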 Active and inactive are the calls of the source. How the source made its calls: active means growth percent below 10; inactive means the rest.

How the values were obtained:
Assay in all cases: NCI-60 one-dose screen, 48 h (100 = growth as untreated, 0 = no growth, -100 = all killed)
[1] = test system: NCI-H23 lung; settings: 10 µM unless noted
[2] = test system: NCI-H226 lung; settings: 10 µM unless noted
[3] = test system: NCI-H322M lung; settings: 10 µM unless noted
[4] = test system: HOP-62 NSCLC; settings: 10 µM unless noted
[5] = test system: NCI-H460 lung; settings: 10 µM unless noted
[6] = test system: HOP-92 NSCLC; settings: 10 µM
[7] = test system: A549/ATCC NSCLC; settings: 10 µM unless noted
[8] = test system: 786-0 renal; settings: 10 µM unless noted
[9] = test system: COLO 205 colon; settings: 10 µM unless noted
[10] = test system: DU-145 prostate; settings: 10 µM unless noted
[11] = test system: K-562 leukemia; settings: 10 µM unless noted
[12] = test system: MALME-3M melanoma; settings: 10 µM unless noted
[13] = test system: MDA-MB-231 breast; settings: 10 µM unless noted
[14] = test system: RXF 393 renal; settings: 10 µM unless noted
[15] = test system: SF-268 CNS; settings: 10 µM unless noted
[16] = test system: SF-295 CNS; settings: 10 µM unless noted
[17] = test system: SF-539 CNS; settings: 10 µM unless noted
[18] = test system: UACC-257 melanoma; settings: 10 µM unless noted
[19] = test system: M14 melanoma; settings: 10 µM unless noted

Measured: growth

COc1cc(-c2nn(C(C)(C)C)cc2-c2ccnc(NCCCNS(=O)(=O)c3cccc(F)c3)n2)ccc1Cl
inactive: [1] 77.7% | [2] 69.4% | [3] 85.3% | [4] 65.4% | [5] 77.2% | [6] 54.9% | [7] 50.7% | [8] 69.7% | [9] 91.5% | [10] 69.3% | [11] 33.4% | [12] 88.4% | [13] 61% | [15] 56.7% | [16] 83.7% | [17] 88.4% | [18] 97.4% | [19] 80%
active: [14] -0.456%

CN(C)C(=O)c1cc(-c2ccc3ncnc(NCc4ccccc4)c3c2)cnc1N
active: [14] -4.14%
inactive: [1] 91.6% | [2] 91.8% | [3] 87% | [4] 63.2% | [5] 104% | [6] 81.1% | [7] 72.9% | [8] 67.7% | [9] 116% | [10] 55.6% | [11] 95.9% | [12] 101% | [13] 70% | [15] 65.7% | [16] 91.7% | [17] 90.4% | [18] 94.4% | [19] 109%

Nc1nc(Nc2ccccc2SSc2ccccc2Nc2nc(N)nc(-c3ccccc3)n2)nc(-c2ccccc2)n1
active: [7] 3.73%
inactive: [1] 50.8% | [2] 59% | [3] 92.4% | [4] 17.1% | [5] 53.2% | [6] 69.7% | [8] 68.2% | [9] 115% | [10] 69.4% | [11] 62.6% | [12] 104% | [13] 62.6% | [14] 50.2% | [15] 49% | [16] 26.1% | [17] 96.2% | [18] 108% | [19] 91.9%

CCCn1cnc2c(c1=N)C(c1ccc(F)cc1)c1sc3c(CC)cccc3c1O2 (stereo not drawn)
inactive: [1] 12.4% | [3] 52% | [4] 28.2% | [6] 34.2% | [7] 17% | [12] 54.6% | [15] 18.8% | [18] 65.5% | [19] 13.3%
active: [2] -2.38% | [5] 2.7% | [8] 5.1% | [9] -51.5% | [10] 4.9% | [11] 6.04% | [13] -19.8% | [14] -17.3% | [16] 7.42% | [17] -25.6%

CC1(C)[C@@H](O)CC[C@]2(C)[C@H]3CC[C@@H]4[C@H]5[C@H](C(=O)/C=C\c6ccncc6)CC[C@]5(O)CC[C@@]4(C)[C@]3(C)CC[C@@H]12
inactive: [1] 49.2% | [2] 27.8% | [3] 93.4% | [4] 89.9% | [5] 62.9% | [6] 91.9% | [7] 71.5% | [8] 35.3% | [9] 91% | [10] 38% | [12] 94.3% | [15] 50.2% | [16] 93.3% | [17] 37.9% | [18] 72.8% | [19] 67.4%
active: [11] 9.43% | [13] -8.43% | [14] -13.7%

C=C(C)[C@@H]1CC[C@]2(COCCCNCCC#N)CC[C@]3(C)[C@H](CC[C@@H]4[C@@]5(C)CC[C@H](OCCCNCCC#N)C(C)(C)[C@@H]5CC[C@]43C)[C@@H]12
inactive: [1] 33.4% | [2] 48.8% | [3] 105% | [4] 75.6% | [5] 41.8% | [6] 49.7% | [7] 59.2% | [8] 59.8% | [9] 61.8% | [10] 65% | [12] 72.4% | [13] 54.8% | [15] 55.6% | [16] 55.9% | [17] 67.5% | [18] 61.5% | [19] 75.3%
active: [11] 3.78% | [14] -9.12%

CCCn1cnc2c(c1=N)C(c1ccc(F)cc1)c1sc3c(C)cccc3c1O2 (stereo not drawn)
inactive: [1] 25.7% | [3] 49.9% | [4] 32% | [6] 33.5% | [7] 35.6% | [8] 23.5% | [9] 52.2% | [10] 27.5% | [12] 47.1% | [13] 53% | [15] 53.8% | [18] 70.8%
active: [2] 8.74% | [5] 8.38% | [11] 5.29% | [14] -39% | [16] -0.689% | [17] -27.1% | [19] 9.53%

COc1cc(-c2nn(C(C)(C)C)cc2-c2ccnc(NCCCNS(=O)(=O)c3ccc(Cl)cc3)n2)ccc1Cl
active: [14] 4.9%
inactive: [1] 73% | [2] 53.8% | [3] 78.2% | [4] 61.7% | [5] 55.1% | [6] 48.6% | [7] 36.3% | [8] 69% | [9] 81.5% | [10] 60.5% | [11] 33.5% | [12] 87.9% | [13] 55.5% | [15] 44.1% | [16] 59.6% | [17] 84.4% | [18] 82.1% | [19] 76.8%

C=C(C)[C@@H]1CC[C@]2(COP(=O)(OCC)OCC)CC[C@]3(C)[C@H](CC[C@@H]4[C@@]5(C)CCCNC(C)(C)[C@@H]5CC[C@]43C)[C@@H]12
inactive: [1] 37.1% | [2] 53.8% | [3] 84.7% | [4] 62.9% | [6] 41% | [7] 36.3% | [8] 35.7% | [10] 31.8% | [13] 52% | [15] 50.1% | [16] 19.8% | [17] 57.7% | [18] 29.1%
active: [5] -32.8% | [9] -15.4% | [11] -10.7% | [12] -51.8% | [14] -8.28% | [19] -46.4%

COc1cc(-c2nn(C(C)(C)C)cc2-c2ccnc(NCCCNS(=O)(=O)c3ccc(C)cc3)n2)ccc1Cl
inactive: [1] 84.1% | [2] 70.9% | [3] 86% | [4] 70.8% | [5] 86.7% | [6] 70.2% | [7] 59.7% | [8] 83.2% | [9] 107% | [10] 74% | [11] 57.7% | [12] 94.4% | [13] 58.4% | [15] 63.9% | [16] 88% | [17] 91.3% | [18] 94.6% | [19] 90.5%
active: [14] 4.95%

COc1ccc(S(=O)(=O)NCCCNc2nccc(-c3cn(C(C)(C)C)nc3-c3ccc(Cl)c(OC)c3)n2)cc1
active: [14] -0.734%
inactive: [1] 87.7% | [2] 73.6% | [3] 82.5% | [4] 63.3% | [5] 84.9% | [6] 69.4% | [7] 64.4% | [8] 79.7% | [9] 105% | [10] 72.3% | [11] 59.7% | [12] 92.7% | [13] 43.8% | [15] 57.9% | [16] 91.2% | [17] 89.8% | [18] 104% | [19] 92.8%

COc1ccc(C2c3sc4c(C)cccc4c3Oc3nc(CC(=O)Nc4ccccc4)[nH]c(=O)c32)cc1 (stereo not drawn)
active: [14] 8.26%
inactive: [1] 62.2% | [2] 65.8% | [3] 95.4% | [4] 60.5% | [5] 87.1% | [6] 59.1% | [7] 93.7% | [8] 95.3% | [9] 106% | [10] 83.7% | [11] 52.1% | [12] 98% | [13] 69.8% | [15] 77.4% | [16] 83.1% | [17] 86.9% | [18] 94.9% | [19] 89%
